The assay concerns Aedes aegypti larvae. The assay can be described thus: larval motility relative to same well at 0 h (fraction); higher = more motile (less active compound), active = 0.4 or less. The conditions noted are these: 10 µM. In a few lines: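 Aedes aegypti larvae, hatched in pond salt solution with yeast at 25 °C and collected after 18–24 h, were dispensed at about 10 per well (100 µL) in 96-well plates. Compounds were tested at 10 µM, 1% v/v DMSO, with solvent and larvicide control wells on each plate. INVAPP movies (200 frames, 100 ms intervals) were recorded at 0, 2 and 24 h. Relative motility is each well's score divided by its 0 h score, median of three independent larval batches.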

This note sets out measurements from the supplement of paper PMC8540655.

A number with no mark means an inactive call.

For `Clc1cc2nc(C3CCNCC3)n(Cc3ccc(CNCCc4cnc[nH]4)cc3)c2cc1Cl`, the larval motility is 0.575 (2 h) and 0.981 (24 h).

Turning to `O=C(c1cc(O)nc2ccccc12)N1CCN(c2ccccc2)CC1`, the larval motility runs as follows: (2 h) 0.848; (24 h) 0.897.

Turning to `O[C@@](Cn1cnnn1)(c1ccc(F)cc1F)C(F)(F)c1ccc(-c2ccc(OCC(F)(F)F)cc2)cn1`, the larval motility runs as follows: (2 h) 0.718; (24 h) 0.564.

For the compound `CCOCc1nc2c(N)nc3ccccc3c2n1CC(C)(C)O`, the larval motility by setting is: (2 h) 1.09; (24 h) 0.906.

Turning to `O=c1[nH]c(=O)n(Cc2cccc(Oc3ccccc3)c2)cc1Nc1ccccc1`, the larval motility (2 h) was 0.698 and the larval motility (24 h) was 0.791.

In the case of `CC(C)(C)c1cc(CCC(=O)N2CCC2)cc(C(C)(C)C)c1O`, the larval motility is, setting by setting: (2 h) 0.769; (24 h) 0.774.

With `Nc1cc(N)c2nc(-c3ccccc3)c(Nc3ccc(F)cc3)nc2c1`, the larval motility runs as follows: (2 h) 0.877; (24 h) 0.892.

With `CCc1cc(CCC(=O)Nc2ccccc2O)c(=O)[nH]c1C`, the larval motility reads like this: (2 h) 0.689; (24 h) 0.991.

Regarding `Fc1ccc(-c2nc(-c3c[nH]c4ccc(Br)cc34)[nH]c2-c2ccc(F)cc2)cc1`, the larval motility was 0.737 (2 h) and 0.9 (24 h).

As to `C=CCc1cc(Cc2cnc(N)nc2N)cc(OC)c1O`, the larval motility was 1.05 (2 h) and 1.18 (24 h).

With `CCC[C@@H]1C[C@@H](C(=O)N[C@@H]([C@H]2O[C@H](SC)[C@H](O)[C@@H](O)[C@H]2O)[C@H](C)Cl)N(C)C1`, the larval motility is, setting by setting: (2 h) 0.804; (24 h) 0.885.

On to `CC(C)Nc1nc2cc(Cl)c(Cl)cc2n1[C@H]1O[C@@H](CO)[C@H](O)[C@@H]1O`, for which the larval motility (2 h) was 1.1 and the larval motility (24 h) is 0.602.

Take `O=C1[C@H](CC[C@H](O)c2ccc(F)cc2)[C@@H](c2ccc(O)cc2)N1c1ccc(F)cc1`: the larval motility is 0.873 (2 h) and 1.08 (24 h).

For the compound `Nc1nc(O)ncc1F`, the larval motility is 0.641 (2 h) and 1.04 (24 h).

As for `COC(=O)Nc1nc2cc(S(=O)c3ccccc3)ccc2[nH]1` (configuration not stated), the larval motility was 0.769 (2 h) and 0.934 (24 h).

Regarding `CCc1ccccc1OCCN1CCCCCC1`, the larval motility by setting is: (2 h) 1.18; (24 h) 1.21.

As to `CCC(C)(C)c1ccc(CC(C)CN2C[C@@H](C)O[C@@H](C)C2)cc1` (some centres not stated), the larval motility was 0.895 (2 h) and 0.765 (24 h).

`CCCCCCCc1[nH]c2ccccc2c(=O)c1O`: the larval motility (2 h) was 0.74 and the larval motility (24 h) is 0.565.

On to `CN(C/C=C/C#CC(C)(C)C)Cc1cccc2ccccc12`, for which the larval motility by setting is: (2 h) 0.66; (24 h) 0.879.

As to `Cc1ccc(NC(=O)c2cc(Cl)ccc2O)cc1`, the larval motility is 0.656 (2 h) and 0.616 (24 h).

In the case of `O=C1NC(=S)N/C1=C\c1cc(Br)cc(Br)c1O`, the larval motility runs as follows: (2 h) 0.761; (24 h) 0.843.

Turning to `COc1ccc(COc2cc3oc(=O)c4cc(C(C)O)ccc4c3cc2OC)cc1` (configuration not stated), the larval motility was 1.02 (2 h) and 1.2 (24 h).

On to `CC1(C)[C@H](C(=O)O)N2C(=O)C[C@H]2S1(=O)=O`, for which the larval motility runs as follows: (2 h) 0.965; (24 h) 1.35.

As for `O=C(N[C@H](CCS)C(=O)N[C@H](Cc1ccccc1)C(=O)O)c1cc2ccccc2[nH]1`, the larval motility reads like this: (2 h) 1.47; (24 h) 1.56.

Take `Cc1ccc(N2CCC(CCOc3ccc(S(C)(=O)=O)cc3)CC2)nn1`: the larval motility is, setting by setting: (2 h) 0.943; (24 h) 0.683.

`O=C(NN1C(=O)[C@@H]2C3C=CC([C@H]4C[C@@H]34)[C@@H]2C1=O)c1ccc(C(F)(F)F)cc1`: the larval motility is 0.844 (2 h) and 0.599 (24 h).

As to `O=C(Nc1ccc(-c2ccccc2)cc1)C1=C(O)C(Cc2ccccc2)OC1=O` (configuration not stated), the larval motility reads like this: (2 h) 0.886; (24 h) 0.946.

For `Cc1[nH]c2ccccc2c1CC(=O)N[C@@H](Cc1ccccc1)C(=O)N(C)c1ccccc1`, the larval motility was 0.963 (2 h) and 1.03 (24 h).

Consider `COc1ccc(SC(=O)N[C@H](CCC(=O)O)C(=O)O)cc1`, for which the larval motility runs as follows: (2 h) 0.861; (24 h) 0.93.

As to `O=C1C=C(c2ccccc2)S(=O)(=O)c2ccccc21`, the larval motility is 0.748 (2 h) and 1.01 (24 h).

Take `C(=C\c1nc2ccccc2[nH]1)/c1ccc2c(c1)OCO2`: the larval motility was 0.765 (2 h) and 1.01 (24 h).
